Screening data from PubChem.
CHO-K1 Ca antag: M1 antagonist counterscreen hit in parental CHO-K1 cells; ATP-induced calcium, Fluo-8 fluorescence; inhibition, % at 3 µM; 360,000 tested, 0.6% active;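 active = inhibition above a per-plate cutoff, the plate's mean sample inhibition plus 3 SD, cut at about 24% in these data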;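 note: 0% = DMSO plus EC80 ATP and 100% = DMSO alone without ATP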
M4 PAM: positive allosteric modulators of human muscarinic M4 receptor. activation, % at 3 µM. AID 624126. CHO-K1 hM4/Gqi5, Fluo-8 calcium fluorescence, ACh EC20; 0% = ACh EC20, 100% = maximal ACh. 360,000 tested, 0.4% active;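 active = activation above its plate's cutoff, the mean activation of sample wells plus 3 SD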
Target sequence (P08173 whole entry, looked up): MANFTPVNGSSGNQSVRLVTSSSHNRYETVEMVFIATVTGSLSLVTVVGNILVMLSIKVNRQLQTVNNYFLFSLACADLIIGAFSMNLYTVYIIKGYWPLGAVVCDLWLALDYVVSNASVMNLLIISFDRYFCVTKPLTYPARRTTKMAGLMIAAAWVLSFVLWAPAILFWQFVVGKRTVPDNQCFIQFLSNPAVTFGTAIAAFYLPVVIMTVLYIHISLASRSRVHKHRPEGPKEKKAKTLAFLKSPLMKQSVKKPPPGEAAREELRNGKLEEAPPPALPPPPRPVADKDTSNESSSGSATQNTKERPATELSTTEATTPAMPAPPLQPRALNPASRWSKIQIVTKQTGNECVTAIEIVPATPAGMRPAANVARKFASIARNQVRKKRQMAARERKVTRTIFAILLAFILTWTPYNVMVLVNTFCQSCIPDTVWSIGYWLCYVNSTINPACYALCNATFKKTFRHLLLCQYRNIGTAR
CHO-K1 Ca ag: counter-screen for M1 agonists: effect in parental CHO-K1 cells. AID 602248. activation, % at 3 µM. 360,000 tested, 0.48% active. Fluo-8 calcium fluorescence; scaled to maximal ATP response, vehicle zero; in the data active = activation above about 15%;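 note: untransfected CHO-K1 host cells lacking M1 receptor as counterscreen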
M1 PAM parental: nonselective activator or artifact in parental CHO-K1 calcium assay | ATP EC20, Fluo-8 calcium fluorescence; 0% at ATP EC20, 100% at ATP max | activation, % at 3 µM | 360,000 tested, 0.02% active | AID 602247;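 active = activation above the run cutoff, the mean activation of all test compounds plus 3 SD, cut at about 40% in these data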;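 note: peak over basal fluorescence ratio in a 140 s read after ATP addition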
M4 antag: antagonists of human muscarinic M4 receptor (CHRM4). P08173. CHO-hM4 cells, ACh EC80, Fluo-8 calcium fluorescence. inhibition, % at 3 µM. 360,000 tested, 0.73% active. AID 624125;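 active = inhibition above its plate's cutoff, the mean inhibition of sample wells plus 3 SD, cut at about 27% in these data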;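 note: 0% = acetylcholine EC80 with DMSO and 100% = DMSO without agonist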
M4 ag: CHRM4 agonism in calcium assay | P08173 | CHO-K1 hM4/Gqi5, Fluo-8 calcium fluorescence; vehicle 0%, full acetylcholine response 100% | activation, % at 3 µM | 360,000 tested, 0.14% active | AID 624127;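 active = activation above the run mean over all test wells plus 3 SD, cut at about 32% in these data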;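 note: peak over basal fluorescence ratio per well then scaled between controls; 0% = DMSO wells and 100% = acetylcholine at EC100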
Starred values were filed as active, the others as inactive. Most compounds without a hit are left out; they make up all but 2% or so of the library.

SMILES	CHO-K1 Ca antag	M4 PAM	CHO-K1 Ca ag	M1 PAM parental	M4 antag	M4 ag
Cc1ccc(-n2nc3ccc(N)cc3n2)cc1Cl	-14	-3	0	-19	10	-1
O=S1(=O)Nc2c(ccc3cccnc23)-c2ccccc21	20	-7	2	-3	30*	2
CCN(CC(=O)Nc1ccccc1C(F)(F)F)C(=O)CN1C(=O)NC2(CCCCC2)C1=O	27*	1	0	-26	-11	0
COc1cccc(OC)c1C(=O)Nn1c(C2CCC2)nc2ccccc2c1=O	-16	-7	4	24	-10	12
Cc1ccc2c(c1)[nH]c1c(=O)n(CCN3CCCCC3)cnc12	-3	3	4	15	3	0
Cc1ccc(/C=C/C(=O)Nc2sc3c(c2C#N)CCCC3)o1	38*	0	-1	-17	-3	0
O=C(C(Cc1ccccc1)N1C(=O)c2ccccc2C1=O)N1CCc2ccccc21 (stereo not drawn)	26*	17	0	-7	6	0
Cc1cccc(CSC(Nc2ccc(F)cc2)=C(C#N)C#N)c1	28*	-14	13	0	18	11
CN1CCC(OC(c2ccccc2)c2ccccc2)CC1	-3	-17	0	-5	80*	1
Cc1ccc(NC2=NCC(=O)N2Cc2ccc3c(c2)OCO3)c(C)c1	-1	5	2	6	-8	3
CC(C)C(=O)Nc1ccc(Br)cc1Cl	56*	4	-2	-13	-3	0
Cc1ccc(C(=O)OCC(=O)NCC(F)(F)F)cc1C	-3	-3	0	2	0	1
O=c1c(Oc2ccccc2F)coc2cc(OCc3cnn(-c4ccccc4)c3)ccc12	-4	-3	1	14	3	0
Cc1nc2ccc(NS(=O)(=O)c3cccc([N+](=O)[O-])c3)cc2s1	0	-6	8	2	7	11
CCCNc1nc2c(c(=O)[nH]c(=O)n2C)n1CCCc1ccccc1	-5	14	0	-1	-6	1
CC[N+](C)(C)CC/C=C1/c2ccccc2Sc2ccc(Cl)cc21	0	-17	1	-6	96*	1
COc1ccccc1CCC(=O)Nc1cc(S(=O)(=O)N2CCCCC2)ccc1N1CCN(C)CC1	-2	-1	2	20	9	2
O=[N+]([O-])c1ccccc1/C=N/N1CCN(c2ccc(Cl)cc2)CC1	-1	3	3	7	5	2
COc1ccc2[nH]c(=O)c(CNC3CCCCC3)cc2c1	-7	23*	0	16	-22	2
COc1ccc(-c2[nH]ncc2CNCCCSC)cc1F	-22	-1	0	4	-8	3
Cc1nc2ccc(S(=O)(=O)Nc3cccc(-c4nc5cccnc5s4)c3)cc2s1	30*	-8	6	-9	-7	23
Cn1cnc(S(=O)(=O)Nc2ccc(OC(F)(F)F)cc2)c1	-2	-1	0	-13	8	1
CC(C)C(NC(=O)OCc1ccccc1)C(=O)NC1CCCCC1 (stereo not drawn)	-7	31*	0	3	3	2
Cc1cc(SCC(=O)OCC(=O)N(C)C2CCS(=O)(=O)C2)c(C)cc1Br (stereo not drawn)	2	-4	16*	-20	1	12
O=[N+]([O-])c1ccc(/C=C/C2=NN(c3ccccc3)C(c3ccco3)C2)cc1 (stereo not drawn)	33*	-9	20*	-14	16	15
SMILES	CHO-K1 Ca antag	M4 PAM	CHO-K1 Ca ag	M1 PAM parental	M4 antag	M4 ag
Cc1cc(N2CCCCC2)nc(NCc2ccccc2)n1	13	-17	20*	0	8	37*
COc1ccc(COCC(O)CN2CCCCC2)cc1OC (stereo not drawn)	5	12	0	17	-2	1
Brc1ccc(-c2nn3c(-c4ccco4)nnc3s2)o1	25*	15	0	-6	-4	-1
O=C(CNC(=O)c1ccco1)NCC(=O)OCc1ccc(Cl)cc1	-9	10	0	2	4	1
O=C(O/N=C\c1ccc(N2CCCCC2)c([N+](=O)[O-])c1)c1cccc(C(F)(F)F)c1	-11	8	0	11	-5	0
CCOc1ccc(NC(=O)CN(C)C(=O)c2cn(-c3ccc(F)cc3)nc2-c2cccc(OC)c2)cc1OCC	-9	-7	4	-22	7	16
O=S1(=O)C[C@H](N2CC[C@@H](O)C2)[C@@H](COCc2ccccc2)N1	27*	2	0	-8	-1	0
NC(=O)c1ccc(NC(=O)COC(=O)c2c3c(nc4ccccc24)/C(=C\c2cccs2)CCC3)cc1	1	-10	3	23	8	6
COc1ccc(-c2nc(-c3cccnc3)no2)cc1	2	-1	0	10	-1	2
Nc1nc2nc[nH]c2c(=O)[nH]1	-12	2	0	18	-1	0
CSc1ccccc1NC(=O)c1ccccc1	0	1	16*	10	4	1
O=S(=O)(Nc1ccon1)c1cc(Cl)ccc1Cl	-2	4	0	3	-6	0
CCNC(=O)CC1C(=O)N(CC)C(=S)N1NC(=O)c1ccccc1 (stereo not drawn)	4	17*	1	29	21	5
COc1ccccc1CNC(=O)C1Cc2cc(S(=O)(=O)N3CCCC3)ccc2N1C(C)=O (stereo not drawn)	-10	6	1	8	7	2
COc1ccccc1S(=O)(=O)N(C)C[C@@H]1Oc2cc(C#CCC(C)C)ccc2S(=O)(=O)N([C@H](C)CO)C[C@@H]1C	34*	-4	0	-11	5	3
CCn1cc(C=O)c2cc(S(=O)(=O)N3CCOCC3)ccc21	-3	-1	0	-9	26*	2
